KDM5B inh = blocks human KDM5B histone demethylase activity; Q9UGL1; KDM5B demethylase, FDH-coupled NADH fluorescence (FDH is formaldehyde dehydrogenase); Potency, µM (series often up to 57.7 µM), most hits filed as inhibitors; 220,000 tested, 2.6% active; AID 1347165; active means well fitted inhibition curve with a large enough effect; inconclusive means small, poorly fitted or top-dose-only effect; inactive means no such curve, though single readings can be large or run the other way; further: nearly all actives have a fitted effect of over 70% in size
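Compound dilutions met 200 nM (final) KDM5BΔAP for 10 min at room temperature before substrate addition. The substrate mix held 12.5 µM H3K4me3 with cofactors 25 µM α-ketoglutarate and 50 µM Fe²⁺. NADH signal gain over 30 min defined activity.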
IP6K1 inh = inhibitors of human IP6K1 | activity change, % (series mostly up to about 58 µM) | Q92551 | 140,000 tested, 0.81% active | IP6K1 kinase, ADP-Glo luminescence, 2 h; hits give low values; in the data active means activity change below about -25%
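ADP-Glo luminescence measures ADP made by human IP6K1 during a 2 h RT reaction with ATP/IP6 (mix at 1.3 mM/130 uM); top library doses 57.5 and 19.1 uM final.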
Of the large screens only hits and unclear results are named; the others gave an inactive call. Sampled rows, rich in hits. Any-hit rate of the full collection: about 2.8%.

Cc1ccc(NC(=O)c2cc(NC(=O)C3CC3)cc3nc(C)ccc23)cc1	KDM5B inh inconclusive
Cc1cc(CNc2ccc(-c3nc(CCCc4ccccc4)no3)cn2)no1	KDM5B inh 28.2µM
O=C(CCc1ncc(-c2ccccc2F)o1)Nc1ccc(F)c(F)c1	none (no result: IP6K1 inh)
Cc1nc(Nc2nc3ccccc3o2)ncc1C(=O)Nc1cccc(C(F)(F)F)c1	none (no result: IP6K1 inh)
O=C(c1cccs1)N(Cc1ccccn1)C1CC1	none (no result: IP6K1 inh)
CN1CCN(C(=O)c2ccc(-c3ccc(N4CCSCC4)nc3)cc2)CC1	KDM5B inh 28.2µM
O=C(NCCc1noc(-c2ccccc2)n1)C1NCCc2[nH]cnc21 (stereo unspecified)	KDM5B inh 35.5µM
COCCCNc1nc2c(S(=O)(=O)c3ccccc3)nnn2c2ccccc12	KDM5B inh 79.4µM
CC(C)c1noc(-c2cn(C3CCCN(C(=O)c4cccc5[nH]ccc45)C3)nn2)n1 (stereo unspecified)	KDM5B inh 18µM
CCN(CC)c1ccc(NC(=O)c2cc(S(N)(=O)=O)ccc2C)cc1	none (no result: IP6K1 inh)
Cc1ccccc1-c1nc(-c2c(C)noc2C)cc2cc(CO)oc12	none
CC1CCN(C(=O)CCC[C@H]2NC[C@@H]3C[C@H]2CN(Cc2ccccc2)C3)CC1	KDM5B inh 7.94µM
Cc1ccc(C(=O)OCCCN(C)C)cc1	none (no result: IP6K1 inh)
C#CCNC(=O)c1cc(-c2ccc(C(F)(F)F)cc2)nc2c1cnn2C	none (no result: KDM5B inh)
O=C(c1ccc(Cl)cc1)N1CCC(n2cc(-c3ccccn3)[nH]c2=O)CC1	KDM5B inh 44.7µM
COc1cc(CCC(=O)Nc2ccc3oc(-c4ccc(C(C)C)cc4)cc(=O)c3c2)on1	none (no result: IP6K1 inh)
COc1ccc(NC(=O)C2(C)CCc3cnc(Nc4ccccc4)nc32)cn1 (stereo unspecified)	KDM5B inh inconclusive
Cc1cc(-c2cccc(CCOc3cnc4c(ccn4CC(=O)O)c3)c2)ccn1	KDM5B inh 35µM
c1ccc(CCc2nc3nccc(-c4ccccn4)n3n2)cc1	KDM5B inh inconclusive
CCn1c(CSc2nnc(C3CC3)n2C2CC2)nc2cc(S(=O)(=O)N(C)C)ccc21	none (no result: IP6K1 inh)
COc1cc(F)ccc1-c1nc(N2CCOCC2)cc2c1CN(CC1CC1)C2=O	KDM5B inh 35.5µM
COc1ccc(C2C3=C(CC(C)(C)CC3=O)Nc3ccccc3N2C(=O)C(F)(F)F)cc1OC (stereo unspecified)	none (no result: IP6K1 inh)
Cc1ccc2c(c1)N(CCC(=O)NCc1ccc(F)cc1)C(=O)CO2	KDM5B inh inconclusive
Cn1c(Cn2cccn2)nnc1C1CCCN(C(=O)c2ccoc2)C1 (stereo unspecified)	none
COc1ccc(-c2cnc3[nH]cc(CC(=O)N4CCN(c5ccccn5)CC4)c3c2)cc1	KDM5B inh 28µM
CN(C)CCNC(=O)c1cc2cn(C3CC3)cc2s1	KDM5B inh 13µM
CC(C)c1ccccc1NC(=O)CSc1ccccc1Cl	none (no result: IP6K1 inh)
COc1ccccc1C(=O)N1CCCn2nc(C)c(-c3ccccc3C(C)C)c21	none
COc1ccc(-c2c(-c3ccc(OCCN4CCCCC4)cc3O)n[nH]c2C)cc1OC	none (no result: IP6K1 inh)
Cc1ccc(NC(=O)Nc2cccn3nc(C)nc23)cc1	none
Cc1nnc2ccc(N3CCC(NC(=O)Nc4ccccc4F)C3)nn12 (stereo unspecified)	none (no result: KDM5B inh)
COc1cccc(NC(=O)C2(C)CN(C)Cc3ccc(NCc4ccccc4)nc32)c1 (stereo unspecified)	KDM5B inh inconclusive
COC[C@@H]1CN(C(=O)c2cccc3[nH]ccc23)C[C@H]1c1nc(C)no1	KDM5B inh 20µM
CCOc1ccc(CC(=O)NC2CCN(c3cc(-c4ccccc4)[nH]n3)C2)cc1OCC (stereo unspecified)	KDM5B inh inconclusive
CC(C)c1noc(-c2cn(C3CCN(C(=O)c4ccc5[nH]ccc5c4)CC3)nn2)n1	none
COc1ccc2c(c1)/C(=N/OC(=O)c1cc(Cl)ccc1SC)CCC2	none (no result: IP6K1 inh)
COc1ccccc1-c1cc(-c2ccsc2)c2onc(C)c2n1	KDM5B inh 28µM
COc1cc(F)ccc1-c1cc2c(ccn2CC2CCN(C)CC2)c(N2CCOCC2)n1	KDM5B inh inconclusive
Fc1cc(F)cc(CNc2ncncc2-c2nc(-c3ccccc3)no2)c1	KDM5B inh inconclusive
COCCn1cnc2ccc(-c3ccsc3)nc2c1=O	KDM5B inh 35µM
O=c1c2c(n(Cc3ccccc3)n1-c1ccccc1)CN(Cc1cccnc1)CC2	KDM5B inh 32µM
COC(=O)c1ccc(NC(=O)CSc2nccn2Cc2ccccc2)cc1	none (no result: IP6K1 inh)
Cc1nn(Cc2ccc(Cl)cc2)c(C)c1NC(=O)COCc1cc(-c2ccco2)on1	none (no result: IP6K1 inh)
Cc1ccc(C(=O)NC2CCN(c3nc4ncccc4o3)CC2)cc1	KDM5B inh 35µM
Cc1ccc(-c2ccc3nnc(CNC(=O)c4cccc(C#N)c4)n3n2)cc1	KDM5B inh 11µM
COc1ccccc1NC(=O)COc1ccc(C)cc1-n1cnnc1	none (no result: IP6K1 inh)
Cc1ccc(CN2CCc3nc(N4CCN(c5ncccn5)CC4)ncc3C2)cc1	KDM5B inh inconclusive
Clc1ccc(-c2nnc(CSc3nnc4ccccn34)o2)cc1	none (no result: IP6K1 inh)
CC(C)=CCC1(CO)CCCN(c2ccnc(N)n2)C1 (stereo unspecified)	none
C[C@@H](Nc1ccc(-c2nc(CCCc3ccccc3)no2)cn1)C(N)=O	KDM5B inh inconclusive
Cc1cccc(-n2ncc3c(NNC(=O)C4CCCCC4)ncnc32)c1	none (no result: IP6K1 inh)
CSCc1noc(CNC(=O)c2ccc(-c3ccccc3Cl)o2)n1	KDM5B inh 32µM
O=C1CCN(C(=O)C2CCC2)CCCC(C(=O)N2CCN(c3ccccn3)CC2)CCN1 (stereo unspecified)	KDM5B inh 22.4µM
Cn1cc(-c2cnc(NC(=O)c3c[nH]c4ccccc34)c3c2CCO3)cn1	none
CCOc1ccccc1-c1noc(-c2nnn3c2COC(c2ccc(OC)cc2)C3)n1 (stereo unspecified)	KDM5B inh 17.8µM
COc1ccc2oc(=O)cc(CN3CCN(Cc4ccc(F)cc4)CC3)c2c1	none (no result: IP6K1 inh)
CCN(CC)C(=O)c1cc2c(s1)CCC(C(=O)N1CCN(c3ccccn3)CC1)C2 (stereo unspecified)	KDM5B inh 28.2µM
CCCN(C)CC1(O)CCC2(CCN(C(=O)C3CCCC3)CC2)CC1	none (no result: KDM5B inh)
CCN1CC(Nc2ccc(-c3nc(CCCc4ccccc4)no3)cn2)CC1=O (stereo unspecified)	KDM5B inh 28.2µM
O=C(C1Cn2cccc2C(=O)N1Cc1cccnc1)N1CCN(c2ncccn2)CC1 (stereo unspecified)	KDM5B inh inconclusive
Cc1cccc(NC(=S)NC2CCCC(C)C2C)c1 (stereo unspecified)	none (no result: IP6K1 inh)
CCC(=O)N1CCCCCCNC(=O)[C@@H]2C[C@@H](C(=O)N3CCN(c4ccccn4)CC3)C[C@@H]21	KDM5B inh 28µM
Cc1cc2cc(-c3c(C)noc3C)nc(NCCN(C)C)c2o1	none
CCOCC1(C)COc2ccc(C(=O)Nc3cccnc3)cc2N1 (stereo unspecified)	KDM5B inh inconclusive
Cc1ccccc1Oc1ncccc1CNCc1cccc(O)c1	none
CN(Cc1ccc(N2CCCCC2)cc1)C(=O)c1ccc2c(c1)C(O)CCCCCN2C (stereo unspecified)	KDM5B inh inconclusive
O=C(NCCNc1cccnc1)C1CCC(=O)N(CCc2ccc(Cl)cc2)C1 (stereo unspecified)	KDM5B inh inconclusive
O=C(COc1ccc2c(=O)c(-c3ccc(Cl)cc3)coc2c1)Nc1ccc2c(c1)OCCO2	none (no result: IP6K1 inh)
O=C(CCS(=O)(=O)c1nc(-c2cccs2)cc(C(F)(F)F)n1)Nc1ccc(OC(F)(F)F)cc1	IP6K1 inh -58.0
Cc1cc(C(F)(F)F)nc(CNC(=O)c2ccc3cccc(F)c3n2)n1	KDM5B inh 22µM
CCN1CCN(C(=O)C2CCCN(C(=O)c3ccccc3)CCC(=O)NCC2)CC1 (stereo unspecified)	none

Assay outcomes: PubChem, National Center for Advancing Translational Sciences (NCATS)
